MsrA act: bovine MsrA enzyme activators, primary screen, biochemical, absorbance, HTS; purified bovine MsrA, absorbance read-out; activation, % at 10.6 µM; actives 0.3% (n = 360,000); in the data active means activation above about 7.5%;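 further: 0% = vehicle and 100% = reference activator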
MsrA inh: bovine MsrA enzyme inhibitors, primary screen, biochemical, absorbance, HTS; purified bovine MsrA, absorbance read-out; inhibition, % at 15.5 µM; actives 0.75% (n = 360,000);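 further: 0% = vehicle wells with enzyme and 100% = reference inhibitor wells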
PKA-R1A act: activators of PKA-R1A holoenzyme, primary screen, biochemical, fluorescence polarization, Cy5-IP20, bovine R1A, mouse PKAc; actives 0.083% (n = 340,000); PKA-R1A dissociation; scaled: DMSO 0%, 113 µM cGMP 100%; cAMP-dependent protein kinase type I-alpha regulatory subunit (Bos taurus) + …; activation, % at 11.4 µM;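 active means percent activation above the mean of all tested compounds plus 3 SD, cut at about 19% in these data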;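 further: higher means more PKAc released from R1A so a rise in polarization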
PKA-R2B activ: activators of PKA-R2B holoenzyme, primary screen, biochemical, fluorescence polarization, Cy5-IP20, human | cAMP-dependent protein kinase catalytic subunit beta (Homo sapiens) + cAMP-dependent … | PKA-R2B holoenzyme dissociation; R2B truncated from residue 108, S112A mutant; 0% DMSO only, 100% 113 µM cGMP | activation, % at 11.4 µM | actives 0.079% (n = 340,000) | AID 504700, 2011;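 active means activation above a cutoff set at the mean over all compounds plus 3 SD, cut at about 18% in these data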;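 further: higher means more holoenzyme dissociation and a rise in polarization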
Target sequence (P31323 whole entry, looked up, other chains not shown, the tested form may be a part): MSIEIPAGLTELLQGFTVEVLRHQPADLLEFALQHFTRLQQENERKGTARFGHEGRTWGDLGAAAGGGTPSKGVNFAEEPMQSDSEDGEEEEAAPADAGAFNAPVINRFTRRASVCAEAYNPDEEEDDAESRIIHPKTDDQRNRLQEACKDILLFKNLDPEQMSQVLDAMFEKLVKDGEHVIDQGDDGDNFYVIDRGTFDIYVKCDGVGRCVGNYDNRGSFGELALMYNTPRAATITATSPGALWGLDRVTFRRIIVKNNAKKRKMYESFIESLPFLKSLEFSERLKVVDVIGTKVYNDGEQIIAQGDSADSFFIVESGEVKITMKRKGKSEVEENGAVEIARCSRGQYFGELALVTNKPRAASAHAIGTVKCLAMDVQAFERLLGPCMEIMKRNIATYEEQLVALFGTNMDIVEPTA
MsrA conf: bovine MsrA inhibitors, retest, confirmation, biochemical, absorbance, HTS. shares compounds with MsrA inh. actives 41% (n = 2,300). inhibition, % at 15.5 µM. purified bovine MsrA, absorbance read-out;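 further: coupled to thioredoxin reductase with NADPH and selenocystamine and DMSO as substrate; 0% = vehicle only and 100% = full effect of reference inhibitor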
* hit, by the source's call; . = no result shown. Compounds with a hit are over-represented: about 1.1% of the library has one in this group of screens. Unless noted, no stated cut-off is given here; in the data, active means inhibition above about 4.5%; inactive means the rest.

SMILES	MsrA act	MsrA inh	PKA-R1A act	PKA-R2B activ	MsrA conf
Cc1ccc(S(=O)(=O)N2C[C@H]3[C@H]4C(=O)N(Cc5ccccc5)C(=O)[C@H]4CC(=O)[C@H]3[C@@H]2c2cccc3ccccc23)cc1	-2.0	-0.3	.	.	.
C[C@@H]1ON(C)[C@H]2C[C@H]3c4[nH]c5c(-c6ccc(F)cc6)cccc5c4CCN3C(=O)[C@@H]12	.	-1.4	.	.	.
C=CCC12C[C@@]3(O[C@H](c4ccc(C(F)(F)F)cc4)N=C3C[C@H](c3ccc(OC)cc3)[C@H]1C)N(Cc1ccc3c(c1)OCO3)C2=O	.	-0.1	.	.	.
O=C(CCc1c[nH]c2ccccc12)Nc1ccc(Nc2cccnc2)c(Br)c1	.	1.2	.	.	.
NC(N)=NC1=NC(=O)/C(=C/c2ccccc2-n2cccn2)S1	-6.1	5.3*	7.0	2.9	2.5
COCCNC(=O)/C(C#N)=C/C=C/c1ccccc1	-3.9	7.1*	-5.2	-0.7	5.3*
CC(C)(C)C(=O)Nc1sc2c(c1C#N)CCC2	-4.2	5.9*	0.3	-9.0	4.7*
O=C1NC(c2cccc(C(F)(F)F)c2)c2c(-c3ccccc3)n[nH]c21 (centres undefined)	.	-0.2	.	.	.
Nc1ccccc1C(=O)N=Nc1[nH]c(N)c2ccccc12	-4.6	5.4*	2.4	4.2	4.2
COc1cccc(-c2cc(C(=O)N/N=C/c3cccc(OC)c3OC)c3ccccc3n2)c1	-1.7	1.1	3.2	9.5	.
O=C(OCc1ccccc1)N1CCC2CC1c1c(Cl)cccc12 (centres undefined)	0.2	5.6*	14.1	-2.1	-0.4
FC(F)(F)Oc1ccc(NC(=S)Nc2ccccc2N2CCOCC2)cc1	0.2	0.3	0.7	1.0	.
c1ccc(-n2nnnc2-n2cnc3ccccc32)cc1	-1.3	9.9*	-5.5	-6.8	4.7*
COc1cc(/C=N/Nc2cc(C)nc(NS(=O)(=O)c3ccc(C)cc3)n2)ccc1O	-7.8	5.5*	4.0	2.6	5.7*
Cc1cc(C)nc(NS(=O)(=O)c2ccc(NC(=O)C(C)C)cc2)n1	-1.0	-0.4	-11.5	-6.2	.
CC(C)c1nn2c(=O)cc(CSc3ccccc3NC(=O)c3ccccc3F)nc2s1	-9.8	1.2	4.0	7.0	.
COc1ccc(NS(=O)(=O)c2cccc(C(=O)NN=Cc3ccc(OC)cc3OC)c2)cc1	0.4	1.5	-8.6	-12.4	.
COc1ccc(OCCN2CCCC2)cc1Nc1nnc(Cl)c(Nc2ccccc2S(C)(=O)=O)n1	-4.0	.	-8.7	0.5	.
CN(C)C=NC(=O)/C(C#N)=C1\CCc2ccccc2N1	-15.3	6.3*	-7.6	-14.7	3.3
O=C(/C=C/c1ccc(O)c(O)c1)NC(=O)c1ccccc1O	-6.5	6.3*	-12.6	1.4	4.0
CC1(C)CC(N2CCN(CCO)CC2)=CC(=S)N1	-0.2	5.8*	0.7	-6.0	6.1*
Cc1c(C#N)c(N=CN(C)C)c(C(=O)c2ccccc2)n1-c1ccc(Br)cc1	-9.2	5.3*	-9.1	-3.0	7.3*
CN(Cc1cn[nH]c1-c1ccc2c(c1)OCO2)C1CCOCC1	-1.9	-0.4	-5.2	-19.1	.
COc1ccc(/C=C(\C#N)C(=O)NC(C)c2ccccc2)cc1O (centres undefined)	-5.6	4.9*	2.0	10.3	3.0
Nc1ccc2nc(-c3ccc(N)c(Cl)c3)[nH]c2c1	-0.7	5.5*	6.3	-7.1	5.5*
SMILES	MsrA act	MsrA inh	PKA-R1A act	PKA-R2B activ	MsrA conf
Cc1[nH]c(=O)[nH]c(=O)c1N(C)C	-2.0	-0.4	-5.5	-6.0	.
Cc1cc(C)cc(Nc2ccc([N+](=O)[O-])nc2[N+](=O)[O-])c1	-1.5	18.7*	2.9	-9.0	16.5*
COc1cc2c(cc1O)CC[n+]1cc3c(OC)c(OC)ccc3cc1-2	-4.1	5.2*	2.8	1.7	2.9
Cc1nc(C)c(C(=O)N/N=C/c2cn(C)c3ccccc23)s1	-1.6	5.1*	13.2	8.3	3.1
NC(=O)c1ccc(NC(=O)COC(=O)CCCN2C(=O)c3cccc4cccc(c34)C2=O)cc1	-11.9	1.0	-13.6	-8.0	.
COc1ccc(/C=N/NC(=O)c2cc(-c3ccccc3)nc3ccccc23)cc1O	-4.1	1.7	-11.5	-19.3	.
C=CCNC(=O)/C(=C\C=C\c1ccccc1)NC(=O)c1ccccc1Cl	-5.0	3.8	2.3	-12.1	.
COc1cc(/C=N/NC(=O)c2cc(C3CC3)[nH]n2)ccc1O	-6.1	5.2*	-3.3	-1.0	2.6
COc1ccc(C=NNC(=O)NN=Cc2ccc(OC)c(OC)c2)cc1OC	-5.1	2.8	-4.3	-14.5	.
O=C(N/N=C/c1ccc(O)c(O)c1)c1ccc(-n2cnnn2)cc1	-2.9	4.8*	-5.1	-10.0	4.6*
CCN(c1ccccc1)S(=O)(=O)c1nnc(NC(=O)c2ccco2)s1	-7.8	5.9*	-10.9	3.1	5.3*
COc1cc(C=O)ccc1O	-7.5	6.2*	.	.	3.3
O=C(N/N=C/c1ccc2c(c1)OCO2)c1ccc2c(c1)OCO2	-4.6	4.7*	-14.0	-0.7	3.6
O=C(COc1ccc2c(-c3ccccc3)cc(=O)oc2c1)N[C@H](Cc1c[nH]c2ccccc12)C(=O)O	-2.3	1.4	0.7	-12.1	.
O=C(C(=O)N1CCC(CNS(=O)(=O)c2ccc(C(F)(F)F)cc2)CC1)c1cccs1	.	0.9	.	.	.
COC(=O)c1ccc2c(=O)n(Cc3ccc(C(=O)NCCCN4CCC(C)CC4)cc3)c(=S)[nH]c2c1	-13.0	-0.1	10.9	16.1	.
C[C@@H]1COc2cccc(N3CCC[C@H]3CO)c2S(=O)(=O)N1	-2.9	0.6	.	.	.
CN(C)c1ccc(C=Nc2cnn(C)c2C(N)=O)cc1	-3.1	4.9*	-5.7	-4.0	3.1
O=Cc1c(-c2ccccc2)nc2ccccn12	-2.1	13.3*	-2.5	-9.1	10.3*
CC(OC(=O)CCC(=O)c1cccs1)C(=O)Nc1ccc(Cl)cn1 (centres undefined)	-1.2	0.4	-6.7	0.2	.
C[C@@H]1ON(C)[C@H]2C[C@H]3c4[nH]c5cccc(Br)c5c4CCN3C(=O)[C@@H]12	.	0.1	.	.	.
Cc1ccsc1/C=N/Nc1nc(=O)[nH]nc1C	-5.0	5.3*	4.5	5.0	4.3
CCOC(=O)c1c(C)oc2c1C(=O)c1ccccc1C2=O	3.1	0.5	-3.5	-9.8	.
Cc1onc(-c2ccccc2)c1C(=O)N/N=C/c1ccc([N+](=O)[O-])c(O)c1	-2.6	1.4	-5.1	0.3	.
O=C(O)CCCNC(=O)/C(=C\C=C\c1ccccc1)NC(=O)c1ccccc1Cl	1.0	5.8*	-11.1	-5.6	3.1
COc1ccc(/C=C/C(=O)NC(=S)Nc2ccc(S(=O)(=O)Nc3nccnc3OC)cc2)cc1	-8.2	5.2*	7.4	7.5	6.0*
